The record followed here is PubChem BioAssay.

Assay [1] is described as follows: Wnt pathway potentiators raising nuclear beta-catenin – imaging, WNT3A-conditioned medium, mouse C2C12, NPC library, primary screen (AID 1117326). Also: reference of the scale not given here. Conditions: stronger effect = higher value.
Assay [2] in a line: stimulators of insulin release from INS-1E, primary screen, cell-based, 5 mM glucose, NPC library (AID 1117329;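 active = compound raises insulin release from rat beta cells at 5 mM glucose, no numeric limit stated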; also: reference of the scale not given here). The settings on record: rat INS-1E insulin secretion, at 10 µM, stronger effect = higher value.
The nature of assay [3]: growth inhibition of GSK3B-pretreated HCT116 cells – cell-based, CellTiter-Glo, 0.2 to 20 µM (AID 1117336;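 active = compounds lowering colon cancer cell viability after pretreatment blocking the GSK3B kinase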). The settings on record: HCT116 viability after GSK3B inhibitor, at 20 µM, stronger effect = higher value. (In general: ATP-based viability assays read luminescence as a measure of living cells.)
The nature of assay [4]: inhibition of endothelial tube formation, primary screen, imaging, VEGF stimulated, CD31 staining, tube area, NPC library (AID 1117340;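 active = compound that reduces growth-factor-driven endothelial tube area in a mixed cell culture, no cutoff stated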). Conditions: VEGF-stimulated ADSC/ECFC co-culture, at 10 µM, stronger effect = higher value.
A short description of assay [5]: GLP1 release stimulators, primary, NCI-H716, NPC library (AID 1117341;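 active = compound raises GLP1 secretion from the human gut endocrine cells, with no numeric limit stated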; also: reference of the scale not given here). Conditions: NCI-H716 cells, at 10 µM, stronger effect = higher value.
The nature of assay [6]: HCT116 colon cancer cell growth inhibition, primary screen, CellTiter-Glo luminescence, NPC library (AID 1117342;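 active = compounds that lower survival of HCT116 colon cancer cells in the luminescence readout, no numeric limit stated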). The settings on record: at 20 µM (top of the series).
A short description of assay [7]: reduced SW480 viability measured with CellTiter-Glo, NPC library, primary (AID 1117343;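 active = compounds that lower viability of the colon cancer cells in the luminescence readout, with no numeric limit stated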). The settings on record: CellTiter-Glo luminescence; at 20 µM (top of the series).
Assay [8] is described as follows: NPC library primary testing for decreased DLD-1 cell viability via CellTiter-Glo (AID 1117346;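 active = compounds that lower survival of DLD-1 colon cancer cells in the luminescence readout, no cutoff given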). The settings on record: DLD-1 viability, CellTiter-Glo luminescence; at 20 µM (top of the series).

The structures appear in SMILES notation. Active and inactive are the calls of the source. Rule as the data show it, unless noted: active = nuclear beta-catenin stimulation mostly above about 4.2% (no sharp cut-off); inactive = mostly below about 10%.

On to `NS(=O)(=O)c1cc(-c2nn[nH]n2)c(NCc2cccs2)cc1Cl`, for which the nuclear beta-catenin stimulation in assay [1] (at 10 µM) is -3% (inactive); in assay [1] (stimulation, at 2 µM), -0.1%. The insulin secretion stimulation in assay [2] was 6.5% (inactive). The viability decrease in assay [3] is -3% (inactive). In assay [4], the tube area decrease is -8.2% (inactive). Besides, the GLP1 secretion stimulation in assay [5] was -0.2% (inactive). Moreover, in assay [6], the inhibition of viability is -19.7% (inactive). Moreover, the results for the viability decrease (inhibition) in assay [7] and in assay [8] were 2.3% (inactive) and -10.7% (inactive), respectively.

In the case of `CCN(CC)c1ccc(C(=C2C=CC(=[N+](CC)CC)C=C2)c2cc(S(=O)(=O)O)ccc2S(=O)(=O)[O-])cc1`, the nuclear beta-catenin stimulation was 0.8% (inactive) in assay [1] (at 10 µM) and 4.4% in assay [1] (stimulation, at 2 µM). In addition, the insulin secretion stimulation in assay [2] is 1.5% (inactive). Besides, the viability decrease in assay [3] was 1.1% (inactive). Moreover, the tube area decrease in assay [4] was 10.6% (inactive). In assay [5], the GLP1 secretion stimulation was -12.8% (inactive). In addition, the inhibition of viability in assay [6] is 20.3% (inactive). Also, the viability decrease (inhibition) in assay [7] was 52.8% (active); in assay [8] it was 13% (inactive).

As to `CCCCCCCCCCCC[N+](C)(C)Cc1ccccc1`, the nuclear beta-catenin stimulation in assay [1] (at 10 µM) is 7.4% (inactive); in assay [1] (stimulation, at 2 µM), -1.2%. Also, the insulin secretion stimulation in assay [2] was 1.9% (inactive). In addition, the viability decrease in assay [3] was 99.3% (active). Also, the tube area decrease in assay [4] was 108% (active). Moreover, the GLP1 secretion stimulation in assay [5] was -2.1% (inactive). For the same molecule, in assay [6], the inhibition of viability was 99.6% (active). Also, the viability decrease (inhibition) in assay [7] is 78.1% (active); in assay [8] it was 101% (active).

Turning to `O=C(O)[C@@H]1CCCN1`, the nuclear beta-catenin stimulation in assay [1] (at 10 µM) is 0.9% (inactive); in assay [1] (stimulation, at 2 µM), 1.2%. Also, in assay [2], the insulin secretion stimulation is 1.6% (inactive). Further, in assay [3], the viability decrease was 2.9% (inactive). Besides, the tube area decrease in assay [4] is -4% (inactive). Besides, the GLP1 secretion stimulation in assay [5] is -1.7% (inactive). Further, the inhibition of viability in assay [6] was 36.6% (inactive). The viability decrease (inhibition) was 42.8% (inactive) in assay [7] and 57.9% (active) in assay [8].

Turning to `Cc1cccc(C)c1NC(=O)CN1CCCCCC1`, the nuclear beta-catenin stimulation in assay [1] (at 10 µM) was -2% (inactive); in assay [1] (stimulation, at 2 µM), 0.1%. Moreover, the insulin secretion stimulation in assay [2] is 1.9% (inactive). The viability decrease in assay [3] was -6.6% (inactive). Moreover, the tube area decrease in assay [4] is -7.7% (inactive). Moreover, the GLP1 secretion stimulation in assay [5] was -1% (inactive). Further, in assay [6], the inhibition of viability was -16.3% (inactive). Moreover, the viability decrease (inhibition) in assay [7] is 23.3% (inactive); in assay [8] it was -8.2% (inactive).

`O=C1NC2CCCCN2C12CCN(CCCN1c3ccccc3CCc3ccc(Cl)cc31)CC2` (stereo unspecified): the nuclear beta-catenin stimulation in assay [1] (at 10 µM) was 13.1% (inactive); in assay [1] (stimulation, at 2 µM), 0.1%. Besides, the insulin secretion stimulation in assay [2] was 3.85% (inactive). Moreover, the viability decrease in assay [3] was 108% (active). Also, the tube area decrease in assay [4] is 89.4% (active). In assay [5], the GLP1 secretion stimulation was 13.3% (inactive). In assay [6], the inhibition of viability is 112% (active). Moreover, the viability decrease (inhibition) was 128% (active) in assay [7] and 101% (active) in assay [8].

As to `NC(=Nc1ccccc1)Nc1ccccc1`, the nuclear beta-catenin stimulation in assay [1] (at 10 µM) was 0.2% (inactive); in assay [1] (stimulation, at 2 µM), 1.4%. For the same molecule, the insulin secretion stimulation in assay [2] is 13.9% (inactive). The viability decrease in assay [3] is 24.6% (inactive). In addition, the tube area decrease in assay [4] was 10.1% (inactive). The GLP1 secretion stimulation in assay [5] was 2.8% (inactive). In addition, the inhibition of viability in assay [6] is -1% (inactive). Moreover, the viability decrease (inhibition) in assay [7] is 77.3% (active); in assay [8], 75.2% (active).

Take `CC1(C)O[C@@H]2C[C@H]3[C@@H]4CCC5=CC(=O)C=C[C@]5(C)[C@@H]4[C@@H](O)C[C@]3(C)[C@]2(C(=O)CO)O1`: the nuclear beta-catenin stimulation is 0.6% (inactive) in assay [1] (at 10 µM) and 1.2% in assay [1] (stimulation, at 2 µM). In addition, the insulin secretion stimulation in assay [2] is -1% (inactive). Moreover, the viability decrease in assay [3] is -46.1% (inactive). In addition, in assay [4], the tube area decrease was 4.9% (inactive). Further, the GLP1 secretion stimulation in assay [5] is 1.2% (inactive). The inhibition of viability in assay [6] was -6.5% (inactive). The viability decrease (inhibition) in assay [7] was -17.7% (inactive); in assay [8], -7.4% (inactive).

Take `CCCCCCCCOc1ccc(C(=O)c2ccccc2)c(O)c1`: the nuclear beta-catenin stimulation in assay [1] (at 10 µM) was 1% (inactive); in assay [1] (stimulation, at 2 µM) it was 0.6%. Further, the insulin secretion stimulation in assay [2] is -2.1% (inactive). Further, the viability decrease in assay [3] is -6.85% (inactive). For the same molecule, the tube area decrease in assay [4] was -7.2% (inactive). In assay [5], the GLP1 secretion stimulation was 0.4% (inactive). In assay [6], the inhibition of viability is -7.5% (inactive). Also, the viability decrease (inhibition) in assay [7] is -0.5% (inactive); in assay [8], 6.1% (inactive).

As for `Cc1ncc(C[n+]2csc(CCOP(=O)(O)O)c2C)c(N)n1`, the nuclear beta-catenin stimulation was 0.8% (inactive) in assay [1] (at 10 µM) and -0.6% in assay [1] (stimulation, at 2 µM). Moreover, the insulin secretion stimulation in assay [2] was -0.4% (inactive). Besides, the viability decrease in assay [3] was -15.6% (inactive). Moreover, the tube area decrease in assay [4] is -8.2% (inactive). In assay [5], the GLP1 secretion stimulation is 1% (inactive). Besides, the inhibition of viability in assay [6] was -0.4% (inactive). Further, the viability decrease (inhibition) in assay [7] is -13.2% (inactive); in assay [8] it was 17.1% (inactive).

Take `CC(C)CCC[C@@H](C)[C@H]1CC[C@H]2[C@@H]3CC[C@H]4C[C@@H](O)CC[C@]4(C)[C@@H]3CC[C@]12C`: the nuclear beta-catenin stimulation was 0% (inactive) in assay [1] (at 10 µM) and 0.5% in assay [1] (stimulation, at 2 µM). Also, in assay [2], the insulin secretion stimulation is 1.1% (inactive). Further, the viability decrease in assay [3] was 1.6% (inactive). Moreover, the tube area decrease in assay [4] was -1.6% (inactive). The GLP1 secretion stimulation in assay [5] is -1.9% (inactive). Further, the inhibition of viability in assay [6] was -2.8% (inactive). Also, the viability decrease (inhibition) in assay [7] is -7.2% (inactive); in assay [8], -8.7% (inactive).

With `Cc1nc2n(c(=O)c1CCN1CCC(C(=O)c3ccc(F)cc3)CC1)CCS2`, the nuclear beta-catenin stimulation is 0.2% (inactive) in assay [1] (at 10 µM) and -0.8% in assay [1] (stimulation, at 2 µM). In addition, the insulin secretion stimulation in assay [2] was 0.2% (inactive). Further, the viability decrease in assay [3] is 38% (inactive). The tube area decrease in assay [4] was 14.8% (inactive). Further, in assay [5], the GLP1 secretion stimulation was 5.4% (inactive). For the same molecule, in assay [6], the inhibition of viability was 67.6% (active). Besides, the viability decrease (inhibition) in assay [7] is 29.6% (inactive); in assay [8] it was 33.5% (inactive).

Take `Oc1ccccc1C=NCc1ccccc1`: the nuclear beta-catenin stimulation is -0.8% (inactive) in assay [1] (at 10 µM) and -0.6% in assay [1] (stimulation, at 2 µM). In addition, in assay [2], the insulin secretion stimulation was -2.2% (inactive). Also, the viability decrease in assay [3] is 0.9% (inactive). In assay [4], the tube area decrease is -29.7% (inactive). Also, in assay [5], the GLP1 secretion stimulation is 3.8% (inactive). In addition, the inhibition of viability in assay [6] is 0.1% (inactive). Also, the viability decrease (inhibition) in assay [7] is 13.6% (inactive); in assay [8] it was 0.75% (inactive).

For the molecule `CCOC(=O)NNc1ccc(N(CC)CC(C)O)nn1` (stereo unspecified), the nuclear beta-catenin stimulation in assay [1] (at 10 µM) was -1.1% (inactive); in assay [1] (stimulation, at 2 µM) it was 0.1%. Further, the insulin secretion stimulation in assay [2] was 0.3% (inactive). Also, the viability decrease in assay [3] is -1% (inactive). Also, the tube area decrease in assay [4] is -17.2% (inactive). Besides, in assay [5], the GLP1 secretion stimulation was 1.1% (inactive). Moreover, in assay [6], the inhibition of viability was 6.1% (inactive). For the same molecule, the viability decrease (inhibition) in assay [7] is 2.6% (inactive); in assay [8] it was 1% (inactive).
